# Data from PubChem BioAssay (Tox21).
# Values without a mark were called inactive. A call without a number means that no potency is given here. Activity calls are given as the source filed them. Unless noted, calls follow the shape of the dose curve; as a rule, active = well fitted curve in the direction sought with a large enough effect in the repeat runs; inconclusive = weak or mixed curves; inactive = no such curve, though single readings can be large; an effect the other way counts as inactive or inconclusive.
# Columns and labels:
# [1] = qHTS assay to identify small molecule antagonists of the thyroid receptor (TR) signaling pathway - cell viability counter screen (AID 743064); also: nearly all actives have a fitted effect of over 50% in size; also: potency is read from the fitted curve at half-maximal effect
# How it was run: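 Rat GH3 pituitary tumor cells stably expressing two TR response elements driving luciferase were plated, rested 4 h, then dosed with library compounds and T3 (1 nM final). After 23.5 h at 37 °C, CellTiter-Fluor was added for 30 min and fluorescence recorded.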
# [2] = test system: thyroid hormone receptor (rat, GH3 cells); test: qHTS assay to identify small molecule agonists of the thyroid receptor (TR) signaling pathway (AID 743066; calls by dose curve)
# [3] = qHTS assay to identify small molecule antagonists of the estrogen receptor alpha (ER-alpha) signaling pathway - cell viability counter screen (AID 743074; calls by dose curve;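 also: HEK293 cells carrying ER-alpha-UAS-bla reporter stimulated with 17beta-estradiol; nearly all actives have a fitted effect of over 45% in size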)
# [4] = target: Estrogen receptor (Homo sapiens) (UniProt P03372); test: qHTS assay to identify small molecule agonists of the estrogen receptor alpha (ER-alpha) signaling pathway (AID 743075; calls by dose curve;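 also: HEK293 GripTite cells with ER-alpha and UAS-driven beta-lactamase reporter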; also: potency is read from the fitted curve at half-maximal effect)
# [5] = target: Estrogen receptor (Homo sapiens) (UniProt P03372); test: qHTS assay to identify small molecule agonists of the estrogen receptor alpha (ER-alpha) signaling pathway using the BG1 cell line (AID 743079); also: nearly all actives have a fitted effect of over 20% in size; also: potency is read from the fitted curve at half-maximal effect
# [6] = qHTS assay to identify small molecule antagonists of the estrogen receptor alpha (ER-alpha) signaling pathway using the BG1 cell line - cell viability counter screen (AID 743081);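 also: compound given together with 17beta-estradiol as the ER stimulus; series mostly up to about 70 µM; nearly all actives have a fitted effect of over 45% in size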
# Aromatase (Homo sapiens) = Aromatase (Homo sapiens) (UniProt P11511); test: qHTS assay to identify aromatase inhibitors (AID 743083); also: nearly all actives have a fitted effect of over 55% in size; also: potency is read from the fitted curve at half-maximal effect
# [7] = qHTS assay to identify small molecule antagonists of the thyroid receptor (TR) signaling pathway (AID 743065); also: nearly all actives have a fitted effect of over 55% in size; also: potency is read from the fitted curve at half-maximal effect
# How it was run: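 GH3.TRE-Luc rat pituitary cells carrying two TR response elements driving luciferase were plated for 4 h, given compound plus 1 nM T3 (final), and incubated 23.5 h at 37 C. ONE-Glo luminescence measured reporter inhibition; CellTiter-Fluor fluorescence tracked cytotoxicity.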
# [8] = target: Estrogen receptor (Homo sapiens) (UniProt P03372); test: qHTS assay to identify small molecule antagonists of the estrogen receptor alpha (ER-alpha) signaling pathway (AID 743069; active = well fitted curve in the direction sought with a large enough effect in the signal ratio in the repeat runs, not every such curve was filed as active; inconclusive = weak or mixed curves, or effect the other way; inactive = no such curve, though single readings can be large or run the other way; the % refers to the signal ratio)
# How it was run: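 Estradiol-stimulated ER-alpha-UAS-bla HEK293 cells, 18 hr compound exposure at 37C. LiveBLAzer B/G substrate, 2 hr RT, fluorescence read.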
# [9] = qHTS assay to identify small molecule antagonists of the estrogen receptor alpha (ER-alpha) signaling pathway using the BG1 cell line (AID 743080; calls by dose curve;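 also: BG1 cells stimulated with 17beta-estradiol alongside compound; nearly all actives have a fitted effect of over 25% in size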; also: potency is read from the fitted curve at half-maximal effect)
# How it was run: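 Readout is ONE-Glo luminescence, taken 30 min at room temperature after reagent addition, preceded by a CellTiter-Fluor viability read; BG1-Luc-4E2 cells had received compound and 17beta-estradiol for 21.5 h at 37 C.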
# Sequence of Aromatase (Homo sapiens) (P11511 whole entry, looked up): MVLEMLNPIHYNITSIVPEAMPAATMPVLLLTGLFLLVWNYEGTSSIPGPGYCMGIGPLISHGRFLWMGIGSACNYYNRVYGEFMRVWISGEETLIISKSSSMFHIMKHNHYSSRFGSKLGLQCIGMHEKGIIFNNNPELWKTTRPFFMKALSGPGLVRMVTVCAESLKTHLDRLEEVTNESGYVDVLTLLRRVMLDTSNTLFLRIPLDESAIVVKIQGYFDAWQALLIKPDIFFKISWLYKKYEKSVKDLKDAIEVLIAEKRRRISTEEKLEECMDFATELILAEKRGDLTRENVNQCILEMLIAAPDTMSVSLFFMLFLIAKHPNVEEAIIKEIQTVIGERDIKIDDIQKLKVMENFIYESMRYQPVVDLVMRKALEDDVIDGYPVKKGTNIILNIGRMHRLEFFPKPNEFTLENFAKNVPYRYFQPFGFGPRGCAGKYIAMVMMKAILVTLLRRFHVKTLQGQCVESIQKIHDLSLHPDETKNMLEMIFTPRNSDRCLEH
# Sequence of Estrogen receptor (Homo sapiens) (P03372 whole entry, looked up): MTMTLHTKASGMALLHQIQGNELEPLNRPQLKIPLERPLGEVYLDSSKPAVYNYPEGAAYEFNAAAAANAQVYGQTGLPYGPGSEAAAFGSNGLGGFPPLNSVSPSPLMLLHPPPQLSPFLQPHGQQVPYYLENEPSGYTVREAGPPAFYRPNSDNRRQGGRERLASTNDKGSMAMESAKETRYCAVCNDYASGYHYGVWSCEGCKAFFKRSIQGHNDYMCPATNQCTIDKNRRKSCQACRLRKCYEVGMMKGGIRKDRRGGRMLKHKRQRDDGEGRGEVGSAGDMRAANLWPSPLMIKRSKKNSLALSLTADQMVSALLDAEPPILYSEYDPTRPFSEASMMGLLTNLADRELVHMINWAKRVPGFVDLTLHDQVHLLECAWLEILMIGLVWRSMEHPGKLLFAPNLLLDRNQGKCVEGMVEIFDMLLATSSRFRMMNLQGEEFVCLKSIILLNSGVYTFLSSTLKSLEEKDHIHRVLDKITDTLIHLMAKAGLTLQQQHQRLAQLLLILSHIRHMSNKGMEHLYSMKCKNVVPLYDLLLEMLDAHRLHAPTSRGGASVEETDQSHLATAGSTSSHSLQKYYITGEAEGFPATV
SMILES,Potency [1],outcome [2],outcome [3],Potency [4],Potency [5],Potency [6],Potency (Aromatase (Homo sapiens)),Potency [7],Potency [8],Potency [9]
Clc1cc(Cl)c2c(c1)N=C1CCCCCN1C2,inactive,inactive,inactive,inactive,23.7 µM (active),inactive,inactive,,,
C/C=C1\[C@H]2C=C(C)C[C@]1(N)c1ccc(=O)[nH]c1C2,inactive,,inactive,,,inactive,inactive,inactive,,
C(/C=C/C=C/Nc1ccccc1)=Nc1ccccc1,inactive,,inactive,inactive,inactive,inactive,inactive,,inactive,inactive
CC(C)(Cc1c[nH]c2ccccc12)NCC(O)COc1ccccc1C#N (stereo not given),21.1 µM (active),,inactive,,,inactive,inactive,23.7 µM (active),,
N#C[C@@H]1CC(F)(F)CN1C(=O)CNC1CC2CCC(C1)N2c1ncccn1 (stereo not given in full),inactive,,inactive,inactive,inactive,inactive,inactive,,inactive,
CCc1ccc(C(=O)C(C)CN2CCCCC2)cc1 (stereo not given),inactive,inactive,inactive,,,inactive,inactive,,,
Nc1ncnc2c1ncn2[C@@H]1O[C@H](CO)[C@@H](O)[C@H]1O,inactive,,inactive,inactive,inactive,inactive,inactive,,inactive,inactive
Nc1ccccc1Nc1ccccc1,15.4 µM (active),,inactive,,,inactive,,12.2 µM (active),,
COc1ccc(/C=C/S(=O)(=O)NC(=O)c2ccc(C)cc2Cl)cc1,inactive,,,,,inactive,inactive,,,
CCCCCCCCNC,inactive,inactive,,,,inactive,inactive,inactive,,
COc1cc(CNC(=O)CCCC/C=C/C(C)C)ccc1O,inactive,inactive,inactive,inactive,inactive,inactive,,,inactive,inactive
O=C(O)c1cccnc1Nc1cccc(C(F)(F)F)c1,inactive,inactive,inactive,inactive,inactive,inactive,inactive,,,inactive
CCCCCCCCCC(C)C=O (stereo not given),inactive,inactive,inactive,,,inactive,inactive,,,
CCOC(C)OCC,inactive,,inactive,,,inactive,inactive,,,
Nc1ccc(C(=O)Oc2ccccc2)c(O)c1,inactive,inactive,inactive,13.4 µM [inconclusive] (active),6.68 µM (active),inactive,inactive,,inactive,
CC(C)C/C=C(\C=O)c1ccccc1,,inactive,inactive,inactive,61.1 µM (active),inactive,inactive,inactive,inactive,inactive
OCCc1ccncc1,,inactive,inactive,inactive,inactive,inactive,,inactive,inactive,inactive
CO[C@@H]1[C@@H](O[C@@H]2O[C@H](C)[C@@H](O[C@H]3C[C@@](C)(O)[C@@H](O)[C@H](C)O3)[C@H](N(C)C)[C@H]2O)[C@@H](CC=O)C[C@@H](C)[C@@H](O[C@@H]2CC[C@H](N(C)C)[C@@H](C)O2)/C=C/C=C/C[C@@H](C)OC(=O)C[C@H]1OC(C)=O,26.6 µM (active),,,inactive,inactive,,inactive,,inactive,inactive
CCCN(C1CCN(C(=O)C2CCNCC2)CC1)[C@@H]1CCc2ccc(OC)cc2C1,68.6 µM (active),inactive,,,,,inactive,54.5 µM (active),,
O=S(=O)(O)c1cc(Cl)c(Cl)cc1Cl,inactive,,inactive,inactive,inactive,inactive,inactive,,inactive,inactive
O=C(OC1C[C@H]2CC[C@@H](C1)[N+]21CCCC1)C(O)(c1ccccc1)c1ccccc1 (stereo not given in full),inactive,inactive,,,,inactive,inactive,inactive,,
Cc1nc2sccn2c(=O)c1CCN1CCC(=C(c2ccc(F)cc2)c2ccc(F)cc2)CC1,29.8 µM (active),,inactive,inactive,,inactive,inactive,26.6 µM (active),inactive,29.8 µM (active)
C1CCN(CN2CCCCC2)CC1,,inactive,inactive,inactive,inactive,inactive,inactive,inactive,inactive,inactive
CNc1ccccc1,,inactive,inactive,inactive,inactive,inactive,inactive,inactive,inactive,inactive
Cc1ccc2c(Cl)cc(Cl)c(O)c2n1,1.19 µM (active),,,,,,13.3 µM (active),1.68 µM (active),,9.44 µM (active)
Cc1ccc(NC(=O)c2ccc(CN3CCN(C)CC3)cc2)cc1Nc1nccc(-c2cccnc2)n1,21.1 µM (active),,inactive,inactive,inactive,,,26.6 µM (active),,
